# Results from PubChem BioAssay.
# The source made the active and inactive calls. Cut-off read from the data, not from the text of the source, unless noted: active = inhibition above about 80%; inactive = the rest.
# Columns and labels:
# [1] = LFS_MB_P medulloblastoma growth inhibition, cell-based, chromothripsis tumors, cisplatin or BGB combos (AID 1671449); settings: LFS_MB_P medulloblastoma cells;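 note: cells exposed for 96 hours; 0% = vehicle DMSO and 100% = killing by high DMSO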
# [2] = HDN33 neuroblastoma growth inhibition, cell-based, chromothripsis tumors, cisplatin or BGB combos (AID 1671450); settings: HDN33 neuroblastoma cells, stronger effect = higher value;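 note: cells exposed to compound for four days; 0% = vehicle DMSO and 100% = cell killing by high DMSO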
# [3] = ICB984 medulloblastoma cell growth inhibition, synergistic combos for chromothripsis tumors, cisplatin or BGB combos (AID 1671451; call rule not given here;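 note: cells exposed for 96 hours before readout; 0% = vehicle DMSO and 100% = killing by high DMSO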); settings: ICB984 medulloblastoma cells, drug combinations, stronger effect = higher value
# [4] = LFS_MB_1R medulloblastoma cell growth inhibition, synergistic combos for chromothripsis tumors, cisplatin or BGB combos (AID 1671452); settings: LFS_MB_1R medulloblastoma cells, stronger effect = higher value;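 note: cells exposed for 96 hours before readout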
# [5] = HTB85 osteosarcoma cell growth inhibition, synergistic combos for chromothripsis tumors, BGB or cisplatin IC20 combos (AID 1671453); settings: HTB85 osteosarcoma cells, drug combinations, stronger effect = higher value;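 note: cells exposed for 96 hours before readout; 0% = vehicle DMSO and 100% = high DMSO killing control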
# [6] = CRL2098 osteosarcoma cell growth inhibition, synergistic combos for chromothripsis tumors, BGB or cisplatin IC20 combos (AID 1671454); settings: CRL2098 osteosarcoma cells, drug combinations, stronger effect = higher value;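 note: cells exposed for 96 h before readout; 0% = vehicle DMSO and 100% = killing by high DMSO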
# [7] = HD-MB03 medulloblastoma cell growth inhibition, synergistic combos for chromothripsis tumors, BGB or cisplatin IC20 combos (AID 1671455; in the data active = inhibition above about 83%;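 note: 0% = vehicle DMSO and 100% = high DMSO as cytotoxic control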); settings: HD-MB03 medulloblastoma cells, stronger effect = higher value
# [8] = UWB1.289 ovarian carcinoma cell growth inhibition, synergistic combos for chromothripsis tumors, BGB or cisplatin combos (AID 1671456); settings: UWB1.289 ovarian carcinoma cells, stronger effect = higher value;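 note: cells exposed to compound for four days; 0% = vehicle DMSO and 100% = killing by high DMSO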
# [9] = LFS_MB_2R medulloblastoma cell growth inhibition, synergistic combos for chromothripsis tumors, cisplatin combos (AID 1671457); settings: LFS_MB_2R medulloblastoma cells, stronger effect = higher value;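 note: cells exposed to compound for four days before readout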
# [10] = MDA-MB-436 breast carcinoma cell growth inhibition, synergistic combos for chromothripsis tumors, BGB or cisplatin combos (AID 1671458; call rule not given here;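 note: cells exposed for 96 hours; 0% = vehicle DMSO and 100% = killing by high DMSO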); settings: MDA-MB-436 breast carcinoma growth inhibition, drug combinations, stronger effect = higher value
# [11] = UWB1.289_BRCA1 ovarian cancer growth, cell-based, BGB or cisplatin combinations (AID 1671459); settings: UWB1.289 BRCA1 ovarian carcinoma, drug combinations, stronger effect = higher value
# [12] = human astrocyte viability loss, single and combined drugs, cytotoxicity control for chromothriptic childhood tumor combination screen, cell-based, BGB or cisplatin IC20 combos (AID 1671460); settings: Human astrocytes, drug combinations, stronger effect = higher value;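 note: cells exposed to compounds for 96 hours before viability readout; 0% = vehicle and 100% = killing control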
# [13] = growth inhibition of BT084 medulloblastoma cells, cell-based, ICGC_MB145, cisplatin and BGB IC40 combos (AID 1671461); settings: drug combinations, stronger effect = higher value;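 note: cells exposed to drugs for 96 hours; 0% = vehicle DMSO and 100% = high DMSO full killing control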
# [14] = growth inhibition of RCMB18 medulloblastoma cells, cell-based, cisplatin and BGB IC40 combos (AID 1671462); settings: stronger effect = higher value;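 note: cells exposed to compound for four days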
# [15] = growth inhibition of CRL1545 osteosarcoma cells, cell-based, cisplatin and BGB IC20 combos (AID 1671464); settings: stronger effect = higher value;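 note: cells exposed to compound for 96 hours before readout; 0% = vehicle DMSO and 100% = high DMSO killing control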
# [16] = viability rescue of complex I mutant cybrids, primary screen, cell-based, galactose medium, ATP luminescence (AID 1645843;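 active = z-score of at least 1.8 in each of two replicates, scored against plate mean and spread of sample wells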;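 note: positive z means more ATP and so rescue of galactose-driven cybrid death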); settings: complex I mutant cybrid cells, 72 h, stronger effect = higher value
# [17] = at 0.5 µM, stronger effect = higher value
# [18] = measured here: combination with BGB IC20, at 0.005 µM
# [19] = measured here: combination with BGB IC40, at 0.005 µM
# [20] = measured here: combination with BGB IC40, at 0.05 µM
# [21] = measured here: combination with cisplatin, at 0.5 µM, stronger effect = higher value
# [22] = measured here: combination with cisplatin, at 5 µM, stronger effect = higher value
# [23] = measured here: with BGB IC20 combination, at 0.5 µM
# [24] = measured here: with cisplatin IC20 combination, at 0.5 µM
# [25] = measured here: 5 uM single agent, at 5 µM
# [26] = measured here: combination with cisplatin, at 0.5 µM
# [27] = measured here: combination with cisplatin, at 5 µM
# [28] = measured here: with BGB IC20, at 0.5 µM
# [29] = measured here: with BGB IC20, at 5 µM
# [30] = measured here: with cisplatin IC20, at 0.5 µM
# [31] = measured here: with cisplatin IC20, at 5 µM
# [32] = measured here: combination with BGB at IC20, at 0.5 µM
# [33] = measured here: combination with cisplatin at IC20, at 0.5 µM
# [34] = measured here: combo with BGB at IC20, at 0.5 µM
# [35] = measured here: combo with cisplatin at IC20, at 0.5 µM
# [36] = measured here: inhibition with BGB combination, at 0.05 µM
# [37] = measured here: inhibition with cisplatin combination, at 0.05 µM
# [38] = measured here: BGB combination, at 0.5 µM
# [39] = measured here: BGB combination, at 5 µM
# [40] = measured here: cisplatin combination, at 0.5 µM
# [41] = measured here: cisplatin combination, at 5 µM
# [42] = BGB combination, concentration series, at 5 µM
# [43] = cisplatin combination, concentration series, at 5 µM
# [44] = measured here: combo with BGB IC20, at 0.5 µM
# [45] = measured here: combo with cisplatin IC20, at 0.5 µM
# [46] = cisplatin combination, at 0.5 µM
# [47] = measured here: BGB IC40 combination 0.05 uM, at 0.05 µM
# [48] = measured here: BGB IC40 combination, at 0.05 µM
compound,measurement,setting,value
CC1OC(CC(=O)O)CC2=C1C(=O)c1c(O)cccc1C2=O (stereo not drawn),inhibition,[1]; [17],13.6% (inactive)
same,inhibition,[1]; [18],-20.4%
same,inhibition,[1]; [19],-16.6%
same,inhibition,[1]; [20],120%
same,inhibition,[1]; [21],28.7%
same,inhibition,[1]; [22],128%
same,inhibition,"[2]; BGB combo, at 5 µM",100%
same,inhibition,[2]; at 0.5 µM,99.9% (active)
same,inhibition,"[2]; cisplatin combo, at 5 µM",99.9%
same,inhibition,[2]; [23],99.9%
same,inhibition,[2]; [24],99.9%
same,inhibition,"[2]; single agent, at 5 µM",99.9%
same,inhibition,"[3]; BGB IC20 combo, at 0.005 µM",101%
same,inhibition,"[3]; BGB IC40 combo, at 0.005 µM",102%
same,inhibition,"[3]; BGB IC40 combo, at 0.05 µM",102%
same,inhibition,[3]; at 0.5 µM,0.28% (inactive)
same,inhibition,"[3]; cisplatin combo, at 0.05 µM",102%
same,inhibition,"[3]; cisplatin combo, at 0.5 µM",10.8%
same,inhibition,"[3]; cisplatin combo, at 5 µM",102%
same,inhibition,[3]; [25],98.7%
same,inhibition,[4]; at 0.5 µM,106% (active)
same,inhibition,[4]; [20],101%
same,inhibition,[4]; [26],111%
same,inhibition,[4]; [27],106%
same,inhibition,[5]; at 0.5 µM,99.9% (active)
same,inhibition,[5]; [28],100%
same,inhibition,[5]; [29],100%
same,inhibition,[5]; [30],99.9%
same,inhibition,[5]; [31],99.7%
same,inhibition,"[5]; single agent, at 5 µM",99.7%
same,inhibition,[6]; at 0.5 µM,100% (active)
same,inhibition,[6]; [32],100%
same,inhibition,[6]; [33],100%
same,inhibition,[7]; at 0.5 µM,99.8% (active)
same,inhibition,[7]; [34],99.9%
same,inhibition,[7]; [35],99.8%
same,inhibition,[8]; at 0.5 µM,102% (active)
same,inhibition,[8]; [36],65.9%
same,inhibition,[8]; [37],91.2%
same,inhibition,[9]; at 0.5 µM,106% (active)
same,inhibition,[9]; [26],105%
same,inhibition,[9]; [27],105%
same,inhibition,[10]; at 0.5 µM,102% (active)
same,inhibition,[10]; [38],103%
same,inhibition,[10]; [39],103%
same,inhibition,[10]; [40],101%
same,inhibition,[10]; [41],109%
same,inhibition,[11]; [42],121%
same,inhibition,[11]; at 0.5 µM,111% (active)
same,inhibition,[11]; [43],132%
same,inhibition,[12]; at 0.5 µM,102% (active)
same,inhibition,[12]; [44],105%
same,inhibition,[12]; [45],101%
same,inhibition,[13]; at 0.5 µM,106% (active)
same,inhibition,[13]; [46],108%
same,inhibition,"[13]; cisplatin combination, at 5 µM",110%
same,inhibition,[13]; [47],67.7%
same,inhibition,"[13]; single agent, at 5 µM",107%
same,inhibition,[14]; at 0.5 µM,99.3% (active)
same,inhibition,"[14]; cisplatin combo, at 5 µM",103%
same,inhibition,[14]; [48],97.5%
same,inhibition,[14]; [26],102%
same,inhibition,"[14]; single agent, at 5 µM",101%
same,inhibition,[15]; at 0.5 µM,99.9% (active)
same,inhibition,[15]; [23],99.9%
same,inhibition,[15]; [24],99.9%
same,inhibition,"[15]; single agent, at 0.05 µM",99.9%
same,inhibition,"[15]; single agent, at 5 µM",99.9%
CC(C)CN1CCC(CNCc2ccc(C#CC(C)(C)O)s2)CC1,z-score,[16],-1.05 (inactive)
Cn1ncc(NC(=O)CCc2cn3ccccc3n2)n1,z-score,[16],0.67 (inactive)
Nc1nc(NC2CC2)cc(-c2cccc(Cl)c2Cl)n1,inhibition,[1]; [17],-24.4% (inactive)
same,inhibition,[1]; [18],6.42%
same,inhibition,[1]; [19],-13.3%
same,inhibition,[1]; [20],-3.68%
same,inhibition,[1]; [21],-27.2%
same,inhibition,[1]; [22],-1.92%
same,inhibition,"[2]; BGB combo, at 5 µM",4.24%
same,inhibition,[2]; at 0.5 µM,-22.2% (inactive)
same,inhibition,"[2]; cisplatin combo, at 5 µM",-25.5%
same,inhibition,[2]; [23],-14.4%
same,inhibition,[2]; [24],-33.4%
same,inhibition,"[2]; single agent, at 5 µM",1.5%
same,inhibition,"[3]; BGB IC20 combo, at 0.005 µM",-16.3%
same,inhibition,"[3]; BGB IC40 combo, at 0.005 µM",-42.9%
same,inhibition,"[3]; BGB IC40 combo, at 0.05 µM",-23.9%
same,inhibition,[3]; at 0.5 µM,-15.4% (inactive)
same,inhibition,"[3]; cisplatin combo, at 0.05 µM",-28.8%
same,inhibition,"[3]; cisplatin combo, at 0.5 µM",-25.9%
same,inhibition,"[3]; cisplatin combo, at 5 µM",-24%
same,inhibition,[3]; [25],-4.67%
same,inhibition,[4]; at 0.5 µM,-47.5% (inactive)
same,inhibition,[4]; [20],-29.4%
same,inhibition,[4]; [26],-115%
same,inhibition,[4]; [27],-60.1%
same,inhibition,[5]; at 0.5 µM,-20.9% (inactive)
same,inhibition,[5]; [28],-3.53%
same,inhibition,[5]; [29],-8.44%
same,inhibition,[5]; [30],-38.1%
same,inhibition,[5]; [31],-21.3%
same,inhibition,"[5]; single agent, at 5 µM",3.83%
same,inhibition,[6]; at 0.5 µM,-50% (inactive)
same,inhibition,[6]; [32],-42.1%
same,inhibition,[6]; [33],-36.5%
same,inhibition,[7]; at 0.5 µM,-12.4% (inactive)
same,inhibition,[7]; [34],-17%
same,inhibition,[7]; [35],-8.02%
same,inhibition,[8]; at 0.5 µM,-15.7% (inactive)
same,inhibition,[8]; [36],-10.8%
same,inhibition,[8]; [37],-19.7%
same,inhibition,[9]; at 0.5 µM,-12.8% (inactive)
same,inhibition,[9]; [26],-18%
same,inhibition,[9]; [27],18.1%
same,inhibition,[10]; at 0.5 µM,-5.02% (inactive)
same,inhibition,[10]; [38],-1.67%
same,inhibition,[10]; [39],10.3%
same,inhibition,[10]; [40],-5.74%
same,inhibition,[10]; [41],15.8%
same,inhibition,[11]; [42],9.28%
same,inhibition,[11]; at 0.5 µM,-9.72% (inactive)
same,inhibition,[11]; [43],10.7%
same,inhibition,[12]; at 0.5 µM,-2.78% (inactive)
same,inhibition,[12]; [44],-4.24%
same,inhibition,[12]; [45],6.45%
same,inhibition,[13]; at 0.5 µM,-9.21% (inactive)
same,inhibition,[13]; [46],-6.21%
same,inhibition,"[13]; cisplatin combination, at 5 µM",-20.8%
same,inhibition,[13]; [47],-10.7%
same,inhibition,"[13]; single agent, at 5 µM",-6.16%
same,inhibition,[14]; at 0.5 µM,-8.4% (inactive)
same,inhibition,"[14]; cisplatin combo, at 5 µM",-0.639%
same,inhibition,[14]; [48],-3.5%
same,inhibition,[14]; [26],-22.4%
same,inhibition,"[14]; single agent, at 5 µM",-28.4%
same,inhibition,[15]; at 0.5 µM,-36.8% (inactive)
same,inhibition,[15]; [23],-16.7%
same,inhibition,[15]; [24],-46.8%
same,inhibition,"[15]; single agent, at 0.05 µM",-25%
same,inhibition,"[15]; single agent, at 5 µM",-32.6%
